About 79,000 compounds went through this panel and 15% of them were active in at least one assay; those are over-represented in the sample as a whole. Rule as the data show it: active = growth inhibition above about 70%; inactive = the rest.
Key:
[1] = NCI Yeast Anticancer Drug Screen. Data for the rad50 strain (AID 155);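 also: 0% = growth of vehicle-only cultures of the same strain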; details: S. cerevisiae rad50 strain growth inhibition; at 50.0 µM; active compounds read high
In short: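 Vehicle-treated cultures provide the reference for the growth inhibition reported for compound-exposed, repair-deficient yeast.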

[2] = NCI Yeast Anticancer Drug Screen. Data for the mec2-1 strain (AID 157); details: S. cerevisiae mec2-1 strain, at 50.0 µM, active compounds read high
In short: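 mec2-1 yeast strain, carrying an alteration in DNA damage repair or cell cycle control, was exposed to compounds; growth inhibition was measured relative to vehicle-treated controls.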

[3] = NCI Yeast Anticancer Drug Screen. Data for the sgs1 mgt1 strain (AID 161);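 also: 0% = growth of cultures given vehicle only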; details: S. cerevisiae sgs1 mgt1 strain, at 50.0 µM, active compounds read high
In short: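 Percent growth inhibition was derived by comparing compound-exposed mutant yeast with vehicle-exposed cultures. The strain carries alterations in DNA damage repair.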

[4] = NCI Yeast Anticancer Drug Screen. Data for the cln2 rad14 strain (AID 165);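 also: 0% = growth equal to vehicle treated cultures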; details: S. cerevisiae cln2 rad14 strain, at 50.0 µM, active compounds read high
In short: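 Yeast carrying cln2 and rad14 alterations (cell cycle control and DNA damage repair) were exposed to compounds. Growth inhibition was measured against vehicle-treated controls.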

[5] = NCI Yeast Anticancer Drug Screen. Data for the bub3 strain (AID 167); details: S. cerevisiae bub3 mutant strain, at 50.0 µM, active compounds read high
In short: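 Mutant yeast screening strain plus compound; vehicle-treated cultures serve as the 0% inhibition reference.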

[6] = NCI Yeast Anticancer Drug Screen. Data for the mlh1 rad18 strain (AID 175); details: S. cerevisiae mlh1 rad18 strain growth inhibition; at 50.0 µM; active compounds read high
In short: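 Growth inhibition of the yeast strain was measured after compound exposure and expressed relative to vehicle-treated controls. The strain carries defined defects in DNA damage repair.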

Measured: growth inhibition

CCC(=O)Nc1cccc(OC(=O)NC2CCCCC2)c1
inactive: [1] 1.35% | [2] 13.1% | [3] 16.2% | [4] 1.3% | [5] 20.2% | [6] 11.1%

CC(C)(O)CC(=O)/C=C\c1ccc2c(c1)OCO2
inactive: [1] 25.9% | [2] 27.9% | [3] 10.1% | [4] -11.9% | [5] -4.4% | [6] 4.35%

CN(C)CCNc1ccc(NCCN(C)C)c2c1C(=O)c1ncsc1C2=O
inactive: [1] -8.15% | [2] -0.8% | [3] 14.2% | [4] 8.35% | [5] 2.1% | [6] -16.8%

COc1ccc(N2C=Nn3c(nc4sc5c(c4c3=O)CCCC5)C2)cc1
inactive: [1] 9.55% | [2] 4.2% | [3] 0.35% | [4] -1.9% | [5] 4.25% | [6] -24.4%

COC(=O)CCC(=O)CC(=O)C(=O)Nc1c(Cl)cc([N+](=O)[O-])cc1Cl
inactive: [1] 11.4% | [2] -17.1% | [3] 0.5% | [4] 24.1% | [5] -4.5% | [6] 3.8%

CCn1c2ccccc2c2ccc(N=Nc3ccccc3)cc21
inactive: [1] 36.8% | [2] 12.6% | [3] 19.2% | [4] -1.75% | [5] 22.8% | [6] 17.8%

Brc1ccc(/C(=N/Nc2ccccc2)Oc2ccccc2)cc1
inactive: [1] 17.6% | [2] 1.8% | [3] 16.1% | [4] 25.3% | [5] 14.8% | [6] 19.6%

O=C1C2=C(Nc3cc([N+](=O)[O-])ccc3N2)OC1c1ccc2c(c1)OCO2 (stereo unspecified)
inactive: [1] -10.4% | [2] -16.9% | [3] -15.1% | [4] 5.75% | [5] -28.2% | [6] -5.45%

CCCOc1cc2c(cc1C(C)c1ccc(OCC)cc1)OCO2 (stereo unspecified)
inactive: [1] 36% | [2] -25.8% | [3] -9.3% | [4] 0.9% | [5] -26.8% | [6] -49.8%

c1ccc(-c2ccc(-c3c(-c4ccccc4)ccc(-c4ccccc4)c3-c3ccccc3)cc2)cc1
inactive: [1] 20.8% | [2] -0.7% | [3] -10.1% | [4] 20.9% | [5] -2.85% | [6] -1.4%

O=S(=O)(O)CCS(=O)(=O)O
inactive: [1] -15.8% | [2] -19.3% | [3] -3.85% | [4] -51.3% | [5] 1.45% | [6] -45.9%

CN(C)C(=O)c1cccc(C2CCCCC2)c1O
inactive: [1] -10.8% | [2] 1.85% | [3] 14.6% | [4] -81.4% | [5] -18.6% | [6] -14.7%

CCOC/C(=N\NC(N)=O)c1ccccc1
inactive: [1] -16.8% | [2] -22.2% | [3] -22.9% | [4] -1.85% | [5] 9.3% | [6] -20.3%

O=C(O)C1CCCC2C(O)CCC(O)C12 (stereo unspecified)
inactive: [1] -10.4% | [2] -15.4% | [3] -1.85% | [4] -12.9% | [5] -7.2% | [6] -34.1%

COC(=O)CCc1ccc(NC(=O)OC)cc1
inactive: [1] -1.4% | [2] 20.3% | [3] 10.9% | [4] 11.2% | [5] 14.8% | [6] -4.7%

CC#CC(O)(C(=O)OCCCN(C)C)C1CCCCC1 (stereo unspecified)
inactive: [1] 12.4% | [2] 3.55% | [3] 3.85% | [4] 2.25% | [5] 8.3% | [6] 9.25%

O=C(O)/C=C/C(=O)Nc1cccc2c1Cc1ccccc1-2
inactive: [1] -7.2% | [2] 9% | [3] 20.9% | [4] -29.5% | [5] -4.3% | [6] 19.9%

NC(=O)C(CC(C(N)=O)C(N)=O)C(N)=O
inactive: [1] 7.5% | [2] 18.4% | [3] -8.45% | [4] -24.9% | [5] 7.7% | [6] -6.55%

Cc1cccc(-n2cnc3c(N(CCO)CCO)ncnc32)c1
inactive: [1] 6.55% | [2] 2.6% | [3] -10.1% | [4] -4.5% | [5] 2.25% | [6] -4.3%

CCc1cnc(N)nc1N
inactive: [1] -0.6% | [2] 4.75% | [3] 5.85% | [4] 1.95% | [5] 0.95% | [6] 0.65%

CCCCS(=O)(=O)C1CCCC1=O (stereo unspecified)
inactive: [1] -3.5% | [2] 5.5% | [3] -2.55% | [4] -7.1% | [5] 1.45% | [6] 1.9%

CCC(=O)OCCCCCCOC(=O)CC
inactive: [1] 18.3% | [2] 6% | [3] 12.5% | [4] -15% | [5] 19.9% | [6] -5.9%

COC(=O)[C@@]12CN(C)[C@@H](C(C)(C)C)N1C(=O)OC2c1ccccc1 (stereo partly specified)
inactive: [1] 24.4% | [2] -25.4% | [3] -23.1% | [4] -1.8% | [5] 36.6% | [6] -8.35%

Cc1ccc(S/C=C/C(=O)Nc2ccccc2)cc1
inactive: [1] -10.8% | [2] 13.4% | [3] 7.1% | [4] 43.1% | [5] 2.85% | [6] 5.6%

CCc1ncc(C)[nH]1
inactive: [1] 0.55% | [2] -13.8% | [3] -6.35% | [4] -0.15% | [5] -12.1% | [6] -8.8%

CC(=O)c1ccc(OCc2ccccc2)c(OCc2ccccc2)c1
inactive: [1] 2.45% | [2] 0.8% | [3] 22.8% | [4] 10.9% | [5] 22.1% | [6] 11.2%

O=C(O)/C=C/C(=O)Nc1ccc2c(c1)-c1ccccc1C2=O
inactive: [1] 15.9% | [2] 14.4% | [3] 17.9% | [4] 5.25% | [5] 5.15% | [6] 16.6%

O=[N+]([O-])c1ccc(N/N=C(/c2ccc3ccccc3c2)c2ccccc2F)c([N+](=O)[O-])c1
inactive: [1] -9% | [2] -4.6% | [3] -12.2% | [4] -12% | [5] -1.85% | [6] -13.6%

COc1ccc(N=C2C(=Nc3ccc(OC)cc3)N(c3ccc(OC)cc3)C(=S)N2C)cc1
inactive: [1] 19% | [2] -7.1% | [3] -39% | [4] -12% | [5] -7.65% | [6] 13.5%

O=c1[nH]nc(-c2ccccc2)n1/N=C\c1ccccc1
inactive: [1] -33.1% | [2] -10.3% | [3] -15.6% | [4] -26.1% | [5] 6.15% | [6] -26%

CC(CN1CCCCC1)SSC(C)CN1CCCCC1 (stereo unspecified)
inactive: [1] 41.8% | [2] 14.9% | [3] 27% | [4] -29.1% | [5] 11.5% | [6] 44.2%

Cc1[nH]c2c(O)ccc(O)c2c1C
inactive: [1] -1.05% | [2] -9.45% | [3] -9.15% | [4] -20.6% | [5] -8% | [6] 4.9%

CCCCCCCCCCCCCCCC(=O)NCNC(=O)CCCCCCCCCCCCCCC
inactive: [1] -2.15% | [2] -9.75% | [3] -20.4% | [4] -6.55% | [5] 2.65% | [6] -14.2%

NC(=O)N=C(NC(N)=O)NC(N)=O
inactive: [1] -17.1% | [2] -21.5% | [3] -10.2% | [4] -18.3% | [5] -6.85% | [6] -17.1%

CC1S/C(=N\N=C\c2ccc(Cl)cc2)N=C1c1c(O)c2ccccc2oc1=O (stereo unspecified)
inactive: [1] 13.2% | [2] 52% | [3] 57.4% | [4] -7.5% | [5] 7.65% | [6] 45.9%

O=C1c2ccccc2C(=O)N1c1ccccc1Cl
inactive: [1] 4.45% | [2] -11% | [3] 27.8% | [4] -111% | [5] 39% | [6] 19.7%

COC(=O)C(NC(=O)C(CC(=O)OC(C)(C)C)NC(=O)OC(C)(C)C)C(O)c1ccccc1 (stereo unspecified)
inactive: [1] -35.6% | [2] -23.9% | [3] -22.4% | [4] -0.75% | [5] -27.6% | [6] -0.85%

CC(=O)OC1CCC2(C)C(=CCC3C2CCC2(C)C3CCC23OCCS3)C1 (stereo unspecified)
inactive: [1] 34.5% | [2] 3.4% | [3] 9.35% | [4] 9.1% | [5] -4.35% | [6] 8.5%

NCCn1ccnc1
inactive: [1] 13.3% | [2] 1.7% | [3] -1.75% | [4] -19.8% | [5] -3.15% | [6] 1.4%

O=C(c1ccccc1)c1ccc(C(=O)c2ccccc2)cc1
inactive: [1] -0.35% | [2] -1.85% | [3] -19.2% | [4] -6.15% | [5] -9.35% | [6] -19.3%

COc1cc2c(cc1OC)C(Cc1cc(Br)c(OC)c(OC)c1)=[N+](C)CC2
inactive: [1] 1.65% | [2] 4.4% | [3] -12.4% | [4] 9.65% | [5] 1.05% | [6] 11.2%

Source: PubChem BioAssay (NCI)
